The record followed here is PubChem BioAssay (Tox21).

Each structure is given as a SMILES string. A number with no mark means an inactive call. Results filed as inconclusive are left out. Activity calls are given as the source filed them. Unless noted, the call rests on the fitted dose curve; in most records, active means well fitted curve in the direction sought with a large enough effect in the repeat runs; inconclusive means weak or mixed curves; inactive means no such curve, though single readings can be large; an effect the other way counts as inactive or inconclusive.

The nature of test [1]: qHTS assay for small molecule agonists of the p53 signaling pathway (AID 651631; calls by dose curve; further: nearly all actives have a fitted effect of over 15% in size). In a few lines: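 p53RE-bla HCT-116 cells; compounds 16 h, 37 °C; LiveBLAzer B/G FRET substrate 2 h RT; fluorescence intensity read-out, qHTS format.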
(qHTS replaces the single test concentration by a dilution series.)

A short description of test [2]: qHTS assay for small molecules that induce genotoxicity in human embryonic kidney cells expressing luciferase-tagged ATAD5 (AID 651632). Further: nearly all actives have a fitted effect of over 15% in size. In a few lines:
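Increased luciferase signal from ATAD5-tagged reporter cells indicates DNA-damage-driven ATAD5 induction. HEK293T cells are treated for 16 hr at 37C before detection with Amplite.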

Test [3] in a line: qHTS assay for small molecule agonists of the p53 signaling pathway - cell viability (AID 651633; calls by dose curve;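 further: p53RE-bla HCT reporter cells with a stable beta-lactamase p53 reporter; series mostly up to about 83 µM; nearly all actives have a fitted effect of over 30% in size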). Summed up:
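p53RE-bla cells were treated with compound for 16 hours at 37 C. Cytotoxicity was then measured as CellTiter-Glo luminescence after 30 min at room temperature.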

Test [4] can be described thus: qHTS assay for small molecules that induce genotoxicity in human embryonic kidney cells expressing luciferase-tagged ATAD5 - cell viability (AID 651634; calls by dose curve; further: nearly all actives have a fitted effect of over 25% in size). In a few lines:
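Cytotoxicity counterscreen in HEK293T cells bearing an ATAD5-luciferase reporter: live-cell protease activity measured by CellTiter-Fluor fluorescence after 15.5 hr compound exposure.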

Test [5] in a line: qHTS assay for small molecule disruptors of the mitochondrial membrane potential - cell viability (AID 720634; calls by dose curve;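 further: human HepG2 liver cancer cells; series mostly up to about 83 µM; nearly all actives have a fitted effect of over 20% in size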). In a few lines:
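After overnight attachment at 37 C, HepG2 cells received compound or DMSO vehicle for 1 hr. Viability is then taken from ATP-driven luminescence following a 30 min room-temperature CellTiter-Glo step.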

Test [6] can be described thus: qHTS assay to test for compound auto fluorescence at 590 nm (red) in HepG2 cells (AID 720674). In a few lines: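 Seeding: 2,000 HepG2 cells/well, MEM/10% FBS, overnight 37 C. Dosing: compound vs DMSO. Incubation: 1 hr, 37 C, 5% CO2. Read: fluorescence 540 ex/590 em, Rose Bengal sodium as red reference.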
Test [7] in a line: qHTS assay to test for compound auto fluorescence at 535 nm (green) in HepG2 cells (AID 720675).
The nature of test [8]: qHTS assay to test for compound auto fluorescence at 460 nm (blue) in HEK293 cells (AID 720678). Summed up: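 After cell attachment (4-5 hr, 37C), compounds were pinned onto HEK293 monolayers in 10% dialyzed FBS medium. The blue channel (405/460 nm) was read following overnight culture. Equivalency was calculated against triamterene.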
Test [9] can be described thus: qHTS assay to test for compound auto fluorescence at 590 nm (red) in HEK293 cells (AID 720679). Summed up:
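Plates of HEK293 cells (10% dialyzed FBS) are treated with 23 nL compound or DMSO vehicle after a 4-5 hr attachment period, incubated overnight at 37C, and read for red fluorescence at 540/590nm.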

Test [10] in a line: qHTS assay for small molecule disruptors of the mitochondrial membrane potential (AID 720635). Further: potency means the concentration at half of the fitted maximal effect. In a few lines: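 HepG2 cells exposed to compound 1 hr at 37C, then Mito-MPS dye 30 min. Ratio read of aggregate (540/590 nm) versus monomer (490/535 nm) fluorescence.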
On the % scale 0 is the no-effect control and ±100 the full control effect.

In the case of `COc1cc(N)c(Cl)cc1C(=O)NC1CCN(Cc2ccccc2)CC1`, the Potency result in [1], in [2], in test [3], in [4] and in [5] was “inactive” in each case. The fluorescence, relative to Rose Bengal in test [6] is -0.629% [at 18.6 µM]. Besides, the fluorescence, % of fluorescein control in test [7] was 0.0143% [at 18.6 µM]. For the same compound, the fluorescence, % of triamterene in [8] was 0.111% [at 18.6 µM]. In test [9], the fluorescence, % of fluorescent control was -0.139% [at 18.6 µM].

On to `Oc1ccccc1C=NCc1ccccc1`, for which the Potency entry in test [1], in test [2], in [3], in test [4] and in [5] was “inactive” each time. Besides, in test [10], the Potency was 21.1 µM (active). Also, the compound was classed as inactive in test [7], in test [8] and in test [9].

Turning to `CCCOCCC`, the Potency entry in [1], in test [2], in test [3], in test [4], in test [5] and in test [10] was “inactive” each time. Moreover, the compound was classed as inactive in test [6], in test [7], in test [8] and in test [9].

Regarding `CCC(=O)Nc1ccc(O)cc1`, the Potency result in [1], in [2], in [3], in [4], in test [5] and in test [10] was “inactive” each time. The outcome in [7], in [8] and in [9] was inactive.

On to `CCCCCCCCCC#N`, for which the Potency result in test [1], in test [2], in [3], in test [4] and in test [5] was “inactive” throughout. Moreover, the result in test [6], in test [7], in test [8] and in [9] was inactive.

Regarding `COc1cc(Cl)ccc1Cl`, the Potency entry in test [1], in test [2], in test [3], in [4] and in test [5] was “inactive” each time. Also, the result in test [6], in [7], in test [8] and in test [9] was inactive.

For `CC(C)(CO)[C@@H](O)C(=O)NCCC(=O)O`, the Potency result in test [1], in test [2], in [3], in test [4], in test [5] and in test [10] was “inactive” each time. The outcome in [6], in [7], in [8] and in [9] was inactive.

Consider `FC(F)(F)c1ccccc1`, for which the Potency result in test [1], in [2], in [3], in test [4], in [5] and in test [10] was “inactive” throughout. The compound was classed as inactive in test [6], in test [7], in [8] and in [9].

For `CO[C@@]1(NC(=O)CSCC#N)C(=O)N2C(C(=O)O)=C(CSc3nnnn3C)CS[C@@H]21`, the Potency entry in test [1], in test [2], in test [3], in test [4], in test [5] and in [10] was “inactive” in each case. Besides, the result in test [6], in test [7], in [8] and in test [9] was inactive.

Take `COc1nc(C)nc(NC(=O)NS(=O)(=O)c2ccccc2OCCCl)n1`: the Potency result in test [1], in test [2], in test [3], in test [4], in test [5] and in test [10] was “inactive” in each case. Besides, the outcome in test [6], in [7], in test [8] and in [9] was inactive.

In the case of `C=CCCC=C`, the Potency result in [1], in [2], in test [3], in [4] and in test [5] was “inactive” each time. Further, the compound was called inactive in test [6], in test [7], in test [8] and in test [9].

Turning to `O=C1CCC(C2CCCCC2)CC1`, the Potency result in test [1], in [2], in test [3], in test [4], in test [5] and in test [10] was “inactive” each time. The compound was called inactive in test [6], in test [7], in [8] and in test [9].

As for `CCN(CC)C(=O)N(CC)CC`, the Potency entry in [1], in [2], in test [3], in test [4], in test [5] and in [10] was “inactive” in each case. For the same compound, the call in [6], in test [7], in test [8] and in [9] was inactive.

Turning to `ICCc1ccccc1`, the Potency entry in test [1], in test [2], in test [3], in [4] and in test [5] was “inactive” in each case. In addition, the result in test [6], in test [7], in [8] and in test [9] was inactive.

As to `O=C(O[C@@H](C(=O)O)[C@@H](OC(=O)c1ccccc1)C(=O)O)c1ccccc1`, the Potency entry in test [1], in test [2], in test [3], in test [4], in test [5] and in test [10] was “inactive” in each case. The compound was called inactive in [7], in test [8] and in test [9].

`NC(Cc1ccc(F)cc1)C(=O)O` (stereo not drawn): the activation in test [1] is -4.8% [at 8.3 µM]; in [2] it was 3.53% [at 8.08 µM]. Also, the activity change, negative = cytotoxicity in [3] is 33% [at 8.08 µM]; in test [5], -3.31% [at 8.08 µM]. The activity, negative = cytotoxicity in test [4] is 10.7% [at 8.08 µM]. In [6], the fluorescence, relative to Rose Bengal is 0.0373% [at 3.72 µM]. Moreover, the fluorescence, % of fluorescein control in test [7] is -0.0482% [at 3.72 µM]. In addition, in [8], the fluorescence, % of triamterene was -0.105% [at 3.72 µM]. The fluorescence, % of fluorescent control in test [9] was 0.0934% [at 3.72 µM].

As to `CC(C)C(=O)OCC(C)(C)C(O)C(C)C` (stereo not drawn), the Potency entry in [1], in [2], in test [3], in test [4], in test [5] and in test [10] was “inactive” throughout. The result in [6], in test [7], in test [8] and in [9] was inactive.

`O=c1[nH]cnc2c1ncn2[C@@H]1O[C@H](CO)[C@@H](O)[C@H]1O`: the Potency result in [1], in test [2], in test [3], in test [4], in test [5] and in test [10] was “inactive” each time. In addition, the result in test [7], in test [8] and in test [9] was inactive.

`O=C1CCCc2ccccc21`: the Potency entry in test [1], in [2], in test [3], in test [4], in test [5] and in test [10] was “inactive” each time. In addition, the compound was called inactive in test [6], in test [7], in test [8] and in [9].

On to `COc1cc(C)ccc1C(C)C`, for which the Potency entry in test [1], in [2], in test [3], in test [4], in test [5] and in test [10] was “inactive” each time. The compound was classed as inactive in [7], in test [8] and in [9].

For `CCCCCOc1ccc(C2SC(=O)NC2=O)cc1OCC` (stereo not drawn), the Potency entry in test [1], in test [2], in test [3], in test [4] and in [5] was “inactive” each time. Besides, the Potency in test [10] was 29.8 µM (active). The compound was classed as inactive in test [6], in test [7], in test [8] and in test [9].

In the case of `NC/C=C/C(=O)O`, the Potency result in test [1], in test [2], in test [3], in [4], in test [5] and in test [10] was “inactive” throughout. Besides, the compound was classed as inactive in test [7], in test [8] and in test [9].

Turning to `C=CCc1cc(OC)c(O)c(C(=O)NCCO)c1`, the Potency result in test [1], in test [2], in test [3], in test [4], in test [5] and in [10] was “inactive” throughout. For the same compound, the compound was called inactive in [6], in test [7], in [8] and in test [9].

With `CCOc1ccccc1N`, the Potency result in [1], in test [2], in [3], in test [4], in [5] and in [10] was “inactive” throughout. Further, the call in [6], in test [7], in test [8] and in test [9] was inactive.
